NPC1 prom act = qHTS Assay for NPC1 Promoter Activators. Potency, µM (titrated, usually from 9.22 µM), actives largely listed as activators. AID 485313, 2010. Huh7 NPC1 promoter luciferase reporter, 24 h. 320,000 tested, 2.4% active; note: nearly all actives have a fitted effect of over 60% in size
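Cells: Huh7 expressing luciferase under the NPC1 promoter, 1500/well. Seeded 2 h, compound added, incubated 24 h at 37 °C. Luciferase reagent, 10 min ambient, then luminescence.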
Rab9 prom act = qHTS Assay for Rab9 Promoter Activators; Huh7 Rab9 promoter-luciferase reporter, luminescence, 24 h; Potency, µM (titrated, usually from 9.22 µM), actives largely listed as activators; 320,000 tested, 2.8% active; note: nearly all actives have a fitted effect of over 60% in size
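Promoter activation is measured as luciferase luminescence in Huh7 cells stably transfected with a Rab9 promoter–luciferase construct, following 24 h compound exposure at 37 °C and 10 min reagent incubation at ambient temperature.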
ELG1 genotox = qHTS screen for small molecules that induce genotoxicity in human embryonic kidney (HEK293T) cells expressing luciferase-tagged ELG1. HEK293T ELG1-luciferase reporter, luminescence, 16 h. Potency, µM (doses to about 46 µM), actives largely listed as activators. 330,000 tested, 1.3% active; note: nearly all actives have a fitted effect of over 60% in size
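Genotoxic stress is detected as increased luminescence from luciferase-tagged ELG1 in HEK293T cells, measured with ONE-Glo after a 16 hr treatment at 37 °C.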
FLuc modulator = qHTS profiling assay for firefly luciferase inhibitor/activator using purifed enzyme and Km concentrations of substrates (counterscreen for miR-21 project); purified FLuc, Km substrates, luminescence inhibition; Potency, µM (top dose mostly 57.5 µM), actives largely listed as inhibitors; 360,000 tested, 6.9% active; AID 588342, 2011; note: nearly all actives have a fitted effect of over 55% in size
Target sequence (P08659 whole entry, looked up): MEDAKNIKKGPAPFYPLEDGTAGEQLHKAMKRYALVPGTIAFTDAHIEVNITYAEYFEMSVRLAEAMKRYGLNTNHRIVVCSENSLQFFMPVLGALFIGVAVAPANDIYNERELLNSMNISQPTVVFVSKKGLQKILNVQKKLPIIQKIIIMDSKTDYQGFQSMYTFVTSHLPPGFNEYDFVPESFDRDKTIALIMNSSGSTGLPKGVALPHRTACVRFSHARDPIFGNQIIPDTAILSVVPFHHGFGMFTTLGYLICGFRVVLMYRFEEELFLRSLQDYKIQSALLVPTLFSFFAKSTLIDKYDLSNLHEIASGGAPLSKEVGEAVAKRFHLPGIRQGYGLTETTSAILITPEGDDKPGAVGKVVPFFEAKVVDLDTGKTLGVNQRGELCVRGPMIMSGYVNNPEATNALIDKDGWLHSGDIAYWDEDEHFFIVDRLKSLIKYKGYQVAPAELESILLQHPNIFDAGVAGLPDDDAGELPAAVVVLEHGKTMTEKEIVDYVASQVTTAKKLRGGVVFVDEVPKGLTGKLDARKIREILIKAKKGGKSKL
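Purified P. pyralis luciferase, 10 nM final, with Km-level 10 uM D-luciferin and 10 uM ATP in 50 mM Tris acetate pH 7.5, 10 mM Mg acetate, 0.01% Tween-20, 0.05% BSA; 6-point qHTS titration about 60 µM downward; luminescence read.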
SMN2 splice enh = qHTS Assay for Enhancers of SMN2 Splice Variant Expression; Potency, µM (top dose mostly 46.1 µM), hits mostly activators; AID 1458, 2008; 210,000 tested, 2.8% active; HEK293 SMN2-luciferase splicing reporter, luminescence, 30-36 h; note: nearly all actives have a fitted effect of over 55% in size
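qHTS luciferase splicing reporter: luminescence rises when SMN2 exon 7 is included in transfected HEK293 cells. Compound exposure lasted 30-36 h at 37C, with 4.5 mM final sodium butyrate as control, followed by a ONE-Glo read.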
Luc counter = Counterscreen for Luciferase (Kinase-Glo TM) Inhibition; Kinase-Glo luciferase, ATP luminescence, 8 min; Potency, µM (doses to about 38.3 µM), actives largely listed as inhibitors; 200,000 tested, 0.28% active; Luciferin 4-monooxygenase (Photuris pensylvanica), Q27757; note: nearly all actives have a fitted effect of over 60% in size
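Inhibition of Kinase-Glo luciferase light generation was assessed at 10 uM ATP in pH 7.2 imidazole buffer, with luminescence measured after eight minutes at ambient temperature.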
Of the large screens only hits and unclear results are named; the others gave an inactive call. This is a sample that favours compounds with a hit; in the whole collection about 7.5% have one here. Calls come from the whole dose curve; as a rule, active = well fitted curve in the direction sought with a large enough effect; inconclusive = small, poorly fitted or top-dose-only effect, or another doubt; inactive = no such curve, though single readings can be large; an effect the other way counts as inactive or inconclusive.

O=C(c1ccc2c(c1)N(Cc1c(F)cccc1Cl)C(=O)c1ccccc1S2)N1CCOCC1	none (no result: NPC1 prom act, Rab9 prom act, ELG1 genotox, Luc counter)
CCCN1CCN(C(=S)Nc2ccc(SC(F)F)cc2)CC1	FLuc modulator 13µM
O=S(=O)(Cc1ccccc1)c1ccccc1-c1nnc(-c2ccccc2)o1	none
CC(=O)c1cn(N2CCCCC2)c(=O)[nH]c1=O	none (no result: SMN2 splice enh, Luc counter)
Cc1sc(NC(=S)NC(=O)C(C)(C)C)c(C(N)=O)c1C	NPC1 prom act inconclusive, Rab9 prom act inconclusive, ELG1 genotox inconclusive, FLuc modulator 4.8µM, SMN2 splice enh inconclusive
CSc1nc2ccc(NC(=O)C3=NNC(=O)CC3)cc2s1	FLuc modulator inconclusive
O=C(COc1ccccc1C(=O)Nc1ccccc1)NCCc1ccccc1	none
Cc1nc(-c2ccc(NC(=O)c3ccco3)cc2)cs1	NPC1 prom act inconclusive, Rab9 prom act inconclusive, ELG1 genotox 0.206µM, FLuc modulator 0.0675µM (no result: SMN2 splice enh, Luc counter)
CC(C)Oc1ccc(-c2nc(NCC3CCCO3)c3ccccc3n2)cc1 (centres undefined)	FLuc modulator 9.5µM (no result: SMN2 splice enh, Luc counter)
COc1cc(C(=O)Nc2cccc(S(=O)(=O)NCc3ccco3)c2)cc(OC)c1OC	none (no result: SMN2 splice enh, Luc counter)
CCc1nc2oc3ccccc3c(=O)c2c(=O)n1-c1ccccc1	ELG1 genotox 13µM, SMN2 splice enh 11.2µM
CC(=O)Nc1ccc(CN2CCCN(C)CC2)cc1	none (no result: SMN2 splice enh, Luc counter)
C/C(=N\Nc1ccc(C(=O)O)cc1)c1ccc(Cl)s1	NPC1 prom act 0.398µM, Rab9 prom act 0.282µM, FLuc modulator 0.953µM (no result: SMN2 splice enh, Luc counter)
c1ccc(-c2nnc(-c3ccncc3)o2)cc1	NPC1 prom act inconclusive, Rab9 prom act 3.16µM, FLuc modulator inconclusive
O=C(/C=C/Nc1cccc(C(F)(F)F)c1)c1ccco1	Rab9 prom act inconclusive, ELG1 genotox inconclusive, FLuc modulator 11µM, SMN2 splice enh inconclusive
O=C(COC(=O)[C@@H]1CCCN1C(=O)c1cccs1)Nc1cccc([N+](=O)[O-])c1	none (no result: NPC1 prom act, Rab9 prom act, FLuc modulator, SMN2 splice enh, Luc counter)
CCN(CC)c1ccc(C(=O)n2cnc3ccccc32)cc1	NPC1 prom act inconclusive, Rab9 prom act inconclusive, FLuc modulator 5.4µM
O=C(CN1C(=O)S/C(=C\C=C\c2ccccc2)C1=O)N1CCCCC1	FLuc modulator inconclusive (no result: SMN2 splice enh, Luc counter)
O=C(COc1ccccc1Cl)Nc1cccc(S(=O)(=O)NC2=NCCCCC2)c1	FLuc modulator 19µM (no result: SMN2 splice enh, Luc counter)
C/C(=N/Nc1nc(-c2ccc(Cl)cc2)cs1)c1cccs1	Rab9 prom act inconclusive, FLuc modulator 15µM, SMN2 splice enh inconclusive
c1ccc2c(c1)Nc1cc3ccccc3cc1S2	NPC1 prom act 3.16µM, Rab9 prom act 3.55µM (no result: SMN2 splice enh, Luc counter)
Cc1ccc(C)c(NC(=O)CSc2nnc3[nH]c(=O)cc(-c4ccccc4)n23)c1	FLuc modulator 0.95µM (no result: NPC1 prom act, Rab9 prom act, ELG1 genotox, SMN2 splice enh, Luc counter)
Cc1cccc(NC(=O)c2ccc(C(=O)c3ccccc3)o2)c1	Rab9 prom act inconclusive, ELG1 genotox inconclusive, FLuc modulator 8.49µM, SMN2 splice enh 15.8µM
O=C(Cn1ncc(N2CCOCC2)c(Br)c1=O)c1ccc(Cl)cc1	none
COc1cccc(/C=C2\N=C(C3CCCCC3)OC2=O)c1OC	FLuc modulator 15µM
CCOC(=O)c1c(S(=O)(=O)N2CCC(C(=O)NCc3ccc(F)cc3)CC2)c(C)n(C)c1C	none (no result: NPC1 prom act, Rab9 prom act, ELG1 genotox, SMN2 splice enh, Luc counter)
CC(C)(C)c1ccc(OCC(=O)Nc2cccc(S(=O)(=O)NC3=NCCCCC3)c2)cc1	FLuc modulator 11µM (no result: SMN2 splice enh, Luc counter)
CC1CCN(S(=O)(=O)CCNC(=O)c2ccccc2)CC1	none (no result: SMN2 splice enh, Luc counter)
CCCC(=O)Nc1nnc(SCC(=O)NC2CC2)s1	none (no result: SMN2 splice enh, Luc counter)
COc1ccc(CC(=O)Nc2ccc(NC(=O)c3ccccc3F)cc2)cc1	none (no result: SMN2 splice enh)
COc1cc(C(C(=O)NCc2ccccc2)N(C(=O)c2snc(C(N)=O)c2N)C2CCCC2)cc(OC)c1OC (centres undefined)	none (no result: SMN2 splice enh, Luc counter)
Cc1ccc(NC(=O)Cn2c(=O)n(Cc3ccc4c(c3)OCO4)c(=O)c3ccccc32)c(C)c1	none (no result: NPC1 prom act, Rab9 prom act, ELG1 genotox, Luc counter)
COc1ccc(C(c2c(O)cc(C)n(Cc3ccco3)c2=O)N2CCN(c3ccccc3)CC2)cc1 (centres undefined)	none (no result: NPC1 prom act, Rab9 prom act, ELG1 genotox, SMN2 splice enh, Luc counter)
O=C(NNC(=O)c1ccccc1C(=O)O)c1ccc(-c2ccccc2)cc1	FLuc modulator 16.9µM
CC(=O)Nc1ccc(C(=O)NCCc2ccccc2)cc1	NPC1 prom act inconclusive, Rab9 prom act inconclusive, ELG1 genotox inconclusive, FLuc modulator inconclusive, SMN2 splice enh 16µM
Cc1ccc(-c2noc(/C=C/c3ccccc3)n2)cc1	NPC1 prom act inconclusive, Rab9 prom act inconclusive, FLuc modulator 9.5µM, SMN2 splice enh inconclusive
O=C(NNC(=O)c1ccccc1O)c1ccc(Cl)cc1	NPC1 prom act inconclusive, Rab9 prom act inconclusive, ELG1 genotox inconclusive, FLuc modulator 9.53µM
COC(=O)c1ccc(COC(=O)CCc2nc(-c3ccccc3)c(-c3ccccc3)o2)cc1	none
CC(C)(C)NC(=O)CSc1nnc(NC(=O)c2ccccc2Cl)s1	FLuc modulator 17µM
O=C1NN(c2ccccc2)C(=O)/C1=C/c1ccc(-c2ccc(C(=O)O)cc2)o1	FLuc modulator 21µM (no result: SMN2 splice enh, Luc counter)
c1cncc(CN=C2Nc3ccccc3CS2)c1	none

Compound activity as filed in PubChem BioAssay.
